This is a sample that favours compounds with a hit; in the whole collection about 9.2% have one here.
FLuc modulator: firefly luciferase modulation, counter-screen for miR-21 project; purified FLuc, Km substrates, luminescence inhibition; Potency, µM (top dose mostly 57.5 µM), without a hit: top-dose activity change, negative = inhibition, most hits filed as inhibitors; 6.9% of 360,000 active;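 further: plate controls were vehicle for no effect and reference inhibitor for full effect; nearly all actives have a fitted effect of over 55% in size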
Target sequence (P08659 whole entry, looked up): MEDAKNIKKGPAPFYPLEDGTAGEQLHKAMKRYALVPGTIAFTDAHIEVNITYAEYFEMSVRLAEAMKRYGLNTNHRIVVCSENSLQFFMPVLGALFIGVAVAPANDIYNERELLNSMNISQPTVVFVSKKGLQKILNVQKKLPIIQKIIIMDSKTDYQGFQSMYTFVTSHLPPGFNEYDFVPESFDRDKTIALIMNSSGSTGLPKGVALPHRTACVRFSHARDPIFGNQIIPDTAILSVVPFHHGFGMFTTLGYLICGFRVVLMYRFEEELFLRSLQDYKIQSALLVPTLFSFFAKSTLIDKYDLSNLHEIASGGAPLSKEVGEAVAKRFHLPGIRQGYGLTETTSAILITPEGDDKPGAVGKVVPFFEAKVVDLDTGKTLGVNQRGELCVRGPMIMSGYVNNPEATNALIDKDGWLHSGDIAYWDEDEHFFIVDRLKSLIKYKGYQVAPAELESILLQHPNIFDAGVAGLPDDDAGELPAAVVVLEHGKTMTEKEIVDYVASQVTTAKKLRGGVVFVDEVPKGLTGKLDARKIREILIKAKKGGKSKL
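Purified P. pyralis luciferase, 10 nM final, with Km-level 10 uM D-luciferin and 10 uM ATP in 50 mM Tris acetate pH 7.5, 10 mM Mg acetate, 0.01% Tween-20, 0.05% BSA; 6-point qHTS titration about 60 µM downward; luminescence read.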
ELG1 genotoxic: inducers of genotoxicity in HEK293T ELG1-luciferase cells; HEK293T ELG1-luciferase reporter, luminescence, 16 h; Potency, µM (doses to about 46 µM), for inactives: at the highest dose activity change, positive = activation, actives largely listed as activators; 1.3% of 330,000 active; further: % of control where 0% means no effect; nearly all actives have a fitted effect of over 60% in size
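Reporter readout depends on ELG1 protein level, which increases with genetic stress. After 16 hr compound exposure at 37 °C, luciferase activity was quantified using ONE-Glo.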
NPC1 promoter act: activators of NPC1 promoter | Huh7 NPC1 promoter luciferase reporter, 24 h | Potency, µM (top dose mostly 9.22 µM), without a hit: top-dose activation, usual class: activators | 2.4% of 320,000 active | AID 485313; further: % of control where 0% means no effect; nearly all actives have a fitted effect of over 60% in size
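Readout is luciferase luminescence, reflecting NPC1 promoter activation in stably transfected Huh7 cells after 24 h compound exposure at 37 °C in reduced-serum medium with 10% FBS.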
Rab9 prom act: activators of Rab9 promoter. Huh7 Rab9 promoter-luciferase reporter, luminescence, 24 h. Potency, µM (series often up to 9.22 µM), for the others: top-dose activation, negative = inhibition, actives largely listed as activators. 2.8% of 320,000 active. AID 485297; further: % of control where 0% means no effect; nearly all actives have a fitted effect of over 60% in size
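Stable Rab9-luc Huh7, 1500 cells/well, 2 h settle; cmpd in DMSO, 24 h, 37 °C/5% CO2; luciferase reagent 10 min RT; luminescence.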
ELG1 DNA repair: inhibitors of ELG1-dependent DNA repair in HEK293T cells; HEK293T ELG1-luciferase reporter, luminescence, 16 h; DNA damage induced by 5-fluorouridine; Potency, µM (highest dose often 46.1 µM), inactives show at the highest dose activity change, negative = inhibition, actives largely listed as inhibitors; 2.3% of 330,000 active; AID 504467; further: on the % scale 0 is the no-effect control and ±100 the full control effect; nearly all actives have a fitted effect of over 55% in size
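Step one: seed 2,000 cells per well. Step two: pin-transfer compound or DMSO alongside 5-fluorouridine. Step three: incubate 16 hr, 37 °C, 5% CO2. Step four: add ONE-Glo, wait 30 min, read luminescence.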
SMN2 splice up: increases expression of the SMN2 splice variant; HEK293 SMN2-luciferase splicing reporter, luminescence, 30-36 h; Potency, µM (highest dose often 46.1 µM), without a hit: top-dose activity change, positive = activation, most hits filed as activators; 2.8% of 210,000 active; AID 1458; further: % of control where 0% means no effect; nearly all actives have a fitted effect of over 55% in size
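HEK293 cells carry an SMN2 minigene-luciferase reporter in which exon 7 inclusion puts luciferase in frame. Cells were seeded at 2000 cells/well, attached for 10-12 hours, then exposed to compounds for 30-36 hours at 37C before ONE-Glo luminescence.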
The depositor's hits bear a star; u = inconclusive; x = not tested or not shown. The call rests on the fitted dose curve; in most records, active means well fitted curve in the direction sought with a large enough effect; inconclusive means small, poorly fitted or top-dose-only effect, or another doubt; inactive means no such curve, though single readings can be large; an effect the other way counts as inactive or inconclusive. Potency means the concentration at half of the fitted maximal effect.

SMILES	FLuc modulator	ELG1 genotoxic	NPC1 promoter act	Rab9 prom act	ELG1 DNA repair	SMN2 splice up
COc1ccc(Br)c(C(=O)OCC(=O)N2CCC(Cc3ccccc3)CC2)c1	1%	-1%	0%	-6%	u	x
CN=C(NC1CCCCC1)c1ccc(Cl)cc1	-1%	0%	-1%	1%	6%	18%
Cc1cccc(Nc2nc(-c3ccc(O)cc3O)cs2)n1	13µM*	u	3.2µM*	4µM*	u	x
Clc1cccc(Cl)c1-c1noc(-c2ccno2)n1	0%	3%	-3%	-1%	19%	x
Cc1nnsc1Sc1ccccc1	-8%	4%	0%	-6%	u	5%
CCOc1ccc(C(=O)NCC(=O)OCC(=O)Nc2cccc(S(=O)(=O)N3CCCC3)c2)cc1	4.3µM*	5%	0%	-2%	20%	x
CN(C)C(CNC(=O)c1cccc(S(=O)(=O)NCc2ccccc2)c1)c1ccccc1 (configuration not stated)	2%	4%	0%	-7%	0%	x
O=C(CSc1cccc[n+]1[O-])c1cc2ccccc2o1	19µM*	u	u	u	u	-25%
CCCCNC(=O)c1ccc(N2CCC3(CC2)OCCO3)c([N+](=O)[O-])c1	-2%	-2%	0%	-4%	-29%	-7%
CCOC(=O)c1sc(NC(=O)Nc2ccccc2Cl)cc1C	0.43µM*	u	0.71µM*	0.63µM*	u	0.71µM*
CCCCOC(=O)Nc1ccccc1C(N)=O	0%	7%	4%	1%	u	-38%
CCOC(=O)N1CCN(S(=O)(=O)N2CCCC(C(=O)NCCCN3CCCCC3)C2)CC1 (configuration not stated)	1%	-1%	0%	1%	-10%	x
COc1ccc(CC(=O)N2CCc3ccccc3C2)cc1	u	10%	-5%	-1%	u	x
Cc1cc(Cl)ccc1NC(=O)C1CCN(S(C)(=O)=O)CC1	0%	0%	-1%	-2%	-2%	x
O=C(CN1CCCCC1)Nc1scc2c1c(=O)oc1ccccc12	-9%	15%	u	2.8µM*	u	x
COc1ccc2c(c1)c1c(c(=O)n(-c3ccc(OC)c(OC)c3)c(=O)n1CC(=O)N1CCCC1)n2C	-5%	x	x	x	x	x
COc1ccc(/C=C2/SC(=S)N(CCCC(=O)Nc3cccc(O)c3)C2=O)cc1	13µM*	6%	-4%	-7%	-17%	x
CCc1ccc(N2C(=O)c3sc4nnc(-c5ccccc5)c(=O)n4c3C2=O)cc1	19µM*	8%	-3%	-13%	-11%	8%
COc1ccc(-c2c(C)nc3c(-c4ccccn4)cnn3c2N)cc1	0.54µM*	1.2µM*	0.32µM*	0.32µM*	u	x
COc1ccc(/C=N/NC(=O)c2cc(-c3ccccc3)nc3ccccc23)cc1O	5.4µM*	-6%	2%	1%	-5%	x
Cc1[nH]n(-c2ccc([N+](=O)[O-])cc2)c(=O)c1C=NCCc1c(C)[nH]c2ccccc12	-1%	-11%	-4%	1%	26µM*	-25%
O=C(CCCOc1ccccc1)Nc1ccc(Cl)c(S(=O)(=O)N2CCOCC2)c1	x	-4%	x	x	13µM*	x
CCOC(=O)C1=C(C)N(C)C(=O)NC1c1cccc2ccccc12 (configuration not stated)	1%	-1%	0%	-1%	0%	x
C=C(C(=O)Oc1ccccc1C(C)(C)C)c1ccccc1	0%	0%	-9%	-8%	u	x
CC1(C)Cc2c(sc3nc(-c4ccccc4)oc(=O)c23)CO1	1.2µM*	0%	27%	21%	u	u
N#C/C(=C\c1ccc(Sc2ccc(Cl)cc2)o1)c1nc2ccccc2[nH]1	-10%	-6%	6%	21%	u	-19%
